Laboratory results from PubChem BioAssay AID1159580 (chemical genetic matrix, 2015).
Values joined by “and” are separate entries in the source; they are usually repeats but may differ in a detail not shown here. Identical values can stand only once. In all, about 5,500 compounds went through this assay and about 2,000 (36%) were called active. Another 18% or so got no clear call; they are omitted. Rule as the data show it: active = normalized growth mostly below about 0.91 (no sharp cut-off); inconclusive = no clear call, values can overlap the other calls; inactive = mostly above about 0.92. The list shows a part of the results.

Test: chemical genetic growth profiling, strain panel (AID 1159580);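 also: tested at 20 µM; growth read once vehicle control cultures reached saturation at 30 °C; 1 = growth at the plate median or of vehicle wells; lower values mean less growth of the strain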
Settings: S. cerevisiae deletion strains, growth OD

Measured: normalized growth

Cn1c(=O)[nH]c2ncn(C)c2c1=O
inactive: locus YAL013W, strain DEP1, stronger effect = lower value 1.01 | locus YAL021C, strain ccr4, stronger effect = lower value 1.06 | locus YAL026C, strain drs2, stronger effect = lower value 0.985 | locus YAL030W, strain snc1, stronger effect = lower value 0.981 | locus YAL040C, strain CLN3, stronger effect = lower value 0.958 | locus YBL061C, strain skt5, stronger effect = lower value 0.99 | locus YBR009C, strain hhf1, stronger effect = lower value 0.995 | locus YBR021W, strain FUR4, stronger effect = lower value 1.04 | locus YBR023C, strain chs3, stronger effect = lower value 1 | locus YBR171W, strain sec66, stronger effect = lower value 0.95 | locus YBR229C, strain ROT2, stronger effect = lower value 1.01 | locus YBR231C, strain swc5, stronger effect = lower value 0.962 | locus YBR279W, strain paf1, stronger effect = lower value 0.993 | locus YCL011C, strain gbp2, stronger effect = lower value 0.966 | locus YCL016C, strain dcc1, stronger effect = lower value 1.03 | locus YCL029C, strain bik1, stronger effect = lower value 0.996 | locus YCL061C, strain MRC1 (second series), stronger effect = lower value 1.01 | locus YCL061C, strain MRC1, stronger effect = lower value 0.995 | locus YCL069W, strain vba3, stronger effect = lower value 0.968 | locus YCR088W, strain abp1, stronger effect = lower value 0.966 | locus YDL005C, strain med2, stronger effect = lower value 0.962 | locus YDL035C, strain GPR1, stronger effect = lower value 1.02 | locus YDL040C, strain nat1, stronger effect = lower value 0.962 | locus YDL074C, strain BRE1, stronger effect = lower value 1.05 | locus YDL101C, strain DUN1, stronger effect = lower value 1.01 | locus YDL134C, strain PPH21, stronger effect = lower value 1.02 | locus YDL185W, strain tfp1, stronger effect = lower value 0.996 | locus YDL192W, strain arf1, stronger effect = lower value 0.993 | locus YDR001C, strain nth1, stronger effect = lower value 0.968 | locus YDR069C, strain doa4, stronger effect = lower value 0.949 | locus YDR101C, strain arx1, stronger effect = lower value 1 | locus YDR137W, strain rgp1, stronger effect = lower value 0.988 | locus YDR150W, strain NUM1, stronger effect = lower value 1.02 and 0.997 | locus YDR159W, strain sac3, stronger effect = lower value 0.939 | locus YDR162C, strain NBP2, stronger effect = lower value 1 | locus YDR195W, strain ref2 0.95 | locus YDR297W, strain sur2, stronger effect = lower value 0.959 | locus YDR318W, strain mcm21, stronger effect = lower value 0.992 | locus YDR334W, strain swr1, stronger effect = lower value 0.975 | locus YDR335W, strain msn5, stronger effect = lower value 0.978 | locus YDR363W, strain ESC2, stronger effect = lower value 1.01 | locus YDR388W, stronger effect = lower value 0.989 | locus YDR392W, strain spt3, stronger effect = lower value 0.937 | locus YDR502C, strain sam2, stronger effect = lower value 0.993 | locus YEL003W, strain gim4, stronger effect = lower value 0.972 | locus YEL037C, strain rad23, stronger effect = lower value 0.968 | locus YEL061C, strain CIN8 (second series), stronger effect = lower value 0.959 | locus YEL061C, strain CIN8, stronger effect = lower value 1.01 | locus YER002W, strain NOP16, stronger effect = lower value 1.01 | locus YER015W, strain faa2, stronger effect = lower value 0.98 | locus YER016W, strain bim1, stronger effect = lower value 0.967 | locus YER110C, stronger effect = lower value 0.996 | locus YER111C, strain swi4, stronger effect = lower value 0.98 | locus YER155C, strain BEM2 (second series), stronger effect = lower value 0.959 | locus YER155C, strain BEM2, stronger effect = lower value 1.02 | locus YER167W, strain BCK2, stronger effect = lower value 1.01 | locus YFR010W, strain ubp6, stronger effect = lower value 0.962 | locus YGL078C, strain dbp3, stronger effect = lower value 0.989 | locus YGL086W, strain mad1, stronger effect = lower value 1 | locus YGL167C, strain pmr1, stronger effect = lower value 0.982 | locus YGL173C, strain kem1, stronger effect = lower value 0.97 | locus YGL227W, strain vid30, stronger effect = lower value 0.967 | locus YGL240W, strain doc1, stronger effect = lower value 0.958 | locus YGL248W, strain PDE1, stronger effect = lower value 1.01 | locus YGL253W, strain hxk2, stronger effect = lower value 0.958 | locus YGR078C, strain PAC10, stronger effect = lower value 1.02 and 0.978 | locus YGR135W, strain pre9, stronger effect = lower value 0.992 | locus YGR229C, strain SMI1, stronger effect = lower value 1.02 | locus YGR252W, strain gcn5, stronger effect = lower value 0.981 | locus YHR013C, strain ard1, stronger effect = lower value 0.986 | locus YHR027C, strain rpn1, stronger effect = lower value 0.98 | locus YHR030C, strain SLT2, stronger effect = lower value 1 | locus YHR079C, strain IRE1 (second series), stronger effect = lower value 0.987 | locus YHR094C, strain hxt1, stronger effect = lower value 0.992 | locus YHR129C, strain ARP1, stronger effect = lower value 1.02 | locus YHR142W, strain chs7, stronger effect = lower value 0.987 | locus YHR200W, strain rpn10, stronger effect = lower value 0.993 | locus YIL066C, strain RNR3, stronger effect = lower value 1.01 | locus YIL073C, strain SPO22, stronger effect = lower value 1 | locus YIL125W, strain kgd1, stronger effect = lower value 0.994 | locus YIR030C, strain dcg1, stronger effect = lower value 1 | locus YJL092W, strain hpr5, stronger effect = lower value 0.971 | locus YJL095W, strain BCK1 (second series), stronger effect = lower value 0.973 | locus YJL095W, strain BCK1, stronger effect = lower value 1.02 | locus YJL115W, strain asf1, stronger effect = lower value 0.969 | locus YJL129C, strain trk1, stronger effect = lower value 0.967 | locus YJL134W, strain LCB3, stronger effect = lower value 1 | locus YJL154C, strain vps35, stronger effect = lower value 0.969 | locus YJL164C, strain tpk1, stronger effect = lower value 1 | locus YJL166W, strain qcr8, stronger effect = lower value 0.972 | locus YJL168C, strain set2, stronger effect = lower value 0.99 | locus YJL187C, strain SWE1 (second series), stronger effect = lower value 1.01 | locus YJL187C, strain SWE1, stronger effect = lower value 0.986
